Bioassay records from PubChem BioAssay.
Tau ThT inhib: tau fibrillization inhibition (ThT binding); hit rate 2.1% among 270,000; recombinant tau K18 P301L, heparin-induced fibrillization, ThT fluorescence; Potency, µM (doses to about 57.4 µM), without a hit: top-dose activity, negative = inhibition, usual class: inhibitors; P10636; note: nearly all actives have a fitted effect of over 55% in size
Target sequence (P10636 561-689 P618L limits assumed): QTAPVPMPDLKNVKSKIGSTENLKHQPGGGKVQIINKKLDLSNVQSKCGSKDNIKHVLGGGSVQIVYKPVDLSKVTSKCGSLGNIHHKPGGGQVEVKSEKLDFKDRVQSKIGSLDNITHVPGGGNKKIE
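Aggregation was driven by heparin (20 uM final) acting on recombinant tau […] bearing P301L in 100 mM sodium acetate pH 7; fibrils were detected with Thioflavin T.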
RORg inh: ROR gamma (mouse) transcription inhibition; Potency, µM (doses to about 53.6 µM), for the others: at the highest dose activity change, negative = inhibition, actives largely listed as inhibitors; Drosophila S2 Gal4-RORgamma UAS-luciferase reporter, 20 h; P51450; hit rate 5.4% among 310,000; note: nearly all actives have a fitted effect of over 60% in size
Target sequence (P51450 whole entry, looked up, the tested form may be a part): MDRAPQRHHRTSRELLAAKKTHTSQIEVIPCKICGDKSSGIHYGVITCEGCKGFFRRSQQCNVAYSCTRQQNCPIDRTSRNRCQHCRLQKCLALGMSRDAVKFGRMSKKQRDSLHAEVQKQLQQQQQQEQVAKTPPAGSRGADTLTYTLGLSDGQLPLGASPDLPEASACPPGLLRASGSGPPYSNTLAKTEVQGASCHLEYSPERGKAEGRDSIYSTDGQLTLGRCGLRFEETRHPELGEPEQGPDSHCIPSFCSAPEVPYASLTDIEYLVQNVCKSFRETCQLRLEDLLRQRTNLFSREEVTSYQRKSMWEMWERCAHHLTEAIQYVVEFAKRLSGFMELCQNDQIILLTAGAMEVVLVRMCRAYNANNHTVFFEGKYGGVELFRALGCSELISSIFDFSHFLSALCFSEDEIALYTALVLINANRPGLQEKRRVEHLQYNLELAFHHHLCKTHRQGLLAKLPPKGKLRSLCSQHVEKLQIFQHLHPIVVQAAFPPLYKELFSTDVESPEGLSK
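Schneider cells (Drosophila), stable Gal4 DBD–ROR gamma + UAS-luc; 1 hr cmpd preincubation; Cu2+ induction 700 uM final; 20 hr ambient; luminescence.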
Tau fibril FP: inhibitors of human tau fibril formation | Potency, µM (highest dose often 57.7 µM), inactives show top-dose activity, negative = inhibition, most hits filed as inhibitors | K18 P301L tau heparin fibrillization, Alexa594 FP, 6 h | AID 1468 | hit rate 0.39% among 280,000 | P10636; note: nearly all actives have a fitted effect of over 55% in size
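Heparin (20 uM) drove fibril formation of recombinant tau K18 P301L, 15 uM unlabeled with 0.24 uM Alexa 594 label, for 6 hr at 37 C in 100 mM sodium acetate pH 7. Fluorescence polarization (555/632 nm) read 1 hr after 30 uM ThT.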
VP16 counter: Gal4-VP16 reporter inhibition counter-screen; Drosophila S2 Gal4-VP16 UAS-luciferase, luminescence, 20 h; Potency, µM (doses to about 53.6 µM), for the others: at the highest dose activity, negative = inhibition, usual class: inhibitors; hit rate 3.5% among 310,000;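 note: Gal4-VP16 expression switched on by copper sulfate through the metallothionein promoter; nearly all actives have a fitted effect of over 50% in size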
Tau fluor cs: counter-screen for tau fibril formation inhibitors; tau K18 P301L (four-repeat tau fragment) Alexa594 fluorescence, heparin fibrillization; Potency, µM (titrated, usually from 57.7 µM), for inactives: top-dose activity change, negative = decrease; AID 1463; hit rate 0.93% among 280,000; note: nearly all actives have a fitted effect of over 55% in size
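Human K18 P301L tau (15 uM unlabeled plus 0.24 uM Alexa 594-labeled, final) in 100 mM sodium acetate pH 7 was mixed with compound and 20 uM heparin and incubated 6 hr at 37 C.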
* = called active by the depositor; u = inconclusive; x = not tested or not shown; [ ] = dose if it differs, or a comment. This is a sample that favours compounds with a hit; in the whole collection about 7.3% have one here. Calls come from the whole dose curve; as a rule, active = well fitted curve in the direction sought with a large enough effect; inconclusive = small, poorly fitted or top-dose-only effect, or another doubt; inactive = no such curve, though single readings can be large; an effect the other way counts as inactive or inconclusive. % is set by controls: 0 for no effect and ±100 for the full control effect; potency is the fitted concentration of half-maximal effect.

SMILES	Tau ThT inhib	RORg inh	Tau fibril FP	VP16 counter	Tau fluor cs
CCOC(=O)c1c(NC(=S)Nc2ccccc2)sc2c1CCCCC2	-15.7%	2.51µM*	-1.0%	3.98µM*	-19.8%
Cc1nc(Nc2nc3ccccc3o2)nc2c1CCC2	u	2.82µM*	2.0%	6.31µM*	-2.2%
c1ccc(N/N=C2\CCCc3ccccc32)nc1	-12.1%	12.6µM*	8.6%	u	-13.3%
Cc1ccc(S(=O)(=O)N/N=C\c2ccc(Cl)c([N+](=O)[O-])c2)cc1	u	-15.0%	-1.9%	-2.6%[0.365 µM]	u
CCOc1cccc(C(=O)Nc2cccc(C(C)=O)c2)c1	-6.7%	2.8%	-4.4%	8.6%	-10.9%
O=C(Nc1ccc(N2CCCCC2)cc1)c1ccc2ccccc2n1	12.6µM*	u	15.0%	-4.3%	u
N=C1SCC(=O)N1c1ncc(Cc2ccc(F)cc2)s1	-16.0%	0.316µM*	2.8%	0.199µM*	-8.8%
Cc1ccc(NC(=O)COCC(=O)Nc2ccc(F)cc2)cc1	x	11.0%	x	-6.7%	x
O=C(/C=C/c1ccc([N+](=O)[O-])s1)N1CCCCC1	u	11.2µM*	-5.8%	u	-18.0%
O=C(O)C(Cc1ccccc1)N1C(=O)/C(=C/C=C/c2ccco2)SC1=S (configuration not stated)	7.94µM*	-1.7%	u	-1.3%	u
CC(C)(C)OC(=O)NC(NC(=O)OCC1c2ccccc2-c2ccccc21)C(=O)O (configuration not stated)	x	5.6%	x	-2.9%	x
CCOC(=O)N[C@H](Cc1c[nH]c2ccccc12)C(=O)Nc1cccc(Cl)c1	4.7%	x	9.8%	x	u
COC(=O)C1=NN(C(=O)c2cccc(Br)c2)C(O)(c2ccc(Cl)cc2)C1 (configuration not stated)	u	-29.1%	7.7%	-30.0%	-28.4%
CC(C)(C)OC(=O)N1CCC(c2c(C(=O)N3CCN(C(=O)c4ccco4)CC3)cnn2-c2ccccc2)CC1	1.6%	x	-3.8%	x	-1.1%
COc1ccc2[nH]cc(CCNc3cc(-c4cccc(C#N)c4)ncn3)c2c1	x	3.1%	x	-2.3%	x
FC(F)(F)c1nc(N2CCCC2)ncc1-c1nnnn1-c1ccc(Cl)cc1	-9.9%	-40.4%	2.3%	15.8µM*	-20.9%
O=C(Nc1ccccn1)c1ccc([N+](=O)[O-])o1	-4.3%	u	0.2%	u	-5.3%
CN1c2ccsc2C(O)=C(C(=S)Nc2ccccc2)S1(=O)=O	u	10µM*	-10.4%	u	-11.3%
Cc1ccc(C(=O)Nc2ccc3oc(-c4cc(Br)ccc4Cl)nc3c2)cc1	u	x	u	x	-21.1%
Cc1ccc(-c2nn(-c3cccc(F)c3)cc2CN(Cc2nccn2C)C(C)C)o1	-12.9%	5.62µM*	-4.4%	u	-5.2%
CCCCNC(=S)NNC(=O)c1cc(-c2ccncc2)nc2ccccc12	x	11.2µM*	x	-18.7%	x
CCCCC/C=C\C/C=C\C/C=C\CCCCCCC(=O)O[C@H](COCCCCCCCCCCCCCCCC)COP(=O)([O-])OCC[N+](C)(C)C	-11.5%	-20.7%	0.5%	-1.6%	-7.5%
CCc1ccc(NC(=O)c2cnn3ccccc23)cc1	-16.4%	12.6µM*	0.7%	u	-15.6%
COc1cc(-c2nc(SCC(=O)Nc3ccc4c(c3)OCO4)c(-c3ccccc3)[nH]2)cc(OC)c1OC	u	x	2.0%	x	5.62µM*[quencher]
Cc1cccc(C)c1NCc1n[nH]c(=S)n1-c1ccccc1	10.7%	2µM*	-5.7%	u	3.8%
SMILES	Tau ThT inhib	RORg inh	Tau fibril FP	VP16 counter	Tau fluor cs
O=[N+]([O-])c1ccc(-c2csc(N3CCc4ccccc4C3)n2)cc1	5.01µM*	-15.6%	11.1%	-7.9%	u
CCOC(=O)c1csc(NC(=O)c2cc3ccccc3o2)n1	-11.3%	3.16µM*	-3.8%	u	-7.5%
Cc1cccc(C(=O)NC(=S)NNC(=O)Cc2ccccc2)c1	-14.1%	10µM*	-2.6%	-14.5%	-5.4%
Cc1ccnc(NC(=O)C2CC(=O)N(c3ccc4c(c3)OCCO4)C2)c1 (configuration not stated)	x	7.94µM*	x	u	x
N#CC1=C(N)N2C(=C(C#N)C1c1ccc(Br)cc1)Nc1ccccc12 (configuration not stated)	u	u	u	11.2µM*	u
CCCCC(=O)N/N=C/c1ccc(Sc2cccc3cccnc23)o1	-17.3%	5.62µM*	-9.8%	11.2µM*	u
C=CCSc1ncc(C(=O)OCC)c(N)n1	-5.5%	12.3%	-6.2%	-0.1%	-10.9%
O=C(NCc1ccc(F)cc1)C(c1ccco1)N(C(=O)c1csnn1)C1CC1 (configuration not stated)	x	-5.9%	x	8.3%	x
COc1ccc(Nc2c(-c3ccco3)nc3ccc(C)cn23)cc1	-11.6%	17.8µM*	11.9%	-9.2%[10 µM]	-21.2%
S=C(Nc1cccnc1)N1CCCCC1	-6.6%	30.8%	0.8%	-0.6%	-8.0%
O=C(Nc1cccnc1Cl)c1cccs1	x	19.5%	x	-1.5%	x
Cc1ccc(C)c(NC(=O)NCCN2CCCCC2)c1	x	-6.7%	x	-4.1%	x
FC(F)(F)c1ccc(/C=N/n2c(C3CCCCC3)n[nH]c2=S)cc1	x	-38.5%	x	10µM*	x
Cc1cccc(O)c1	-11.7%	9.0%	0.0%	-5.3%	-8.3%
COc1cc2c(cc1OC)CN(CC(=O)Nc1cccc(C)c1)CC2	-9.3%	37.1%	-0.5%	-1.2%	-15.9%
O=C(Nc1nnc(C2=COCCO2)o1)c1ccc(F)cc1	x	0.891µM*	x	0.794µM*	x
Cn1c2c(c(=O)n(C)c1=O)C1(C(=O)Nc3ccccc31)C(C#N)=C(N)O2 (configuration not stated)	14.1µM*	u	u	u	-22.5%
Cn1nnc(NC(=S)NC(=O)c2cccc3c(Br)cccc23)n1	x	0.891µM*	x	2.82µM*	x
CCC(C)(C)NC(=O)C(c1ccc(OC)cc1)N(C(=O)CCC(=O)Nc1cc(C)on1)c1ccccc1F (configuration not stated)	x	u	x	10.6%	x
COc1ccc(OCCn2ccnc2)cc1	x	-0.5%	x	-11.0%	x
O=C(Nc1nc(-c2ccccn2)cs1)c1ccc(Cl)s1	u	19.7%	u	3.7%	u
CCOc1ccc(NC(=S)NC(=O)C2CCCC2)cc1	x	1.12µM*	x	6.31µM*	x
CCOC(=O)c1c(NC(C)=O)c2c3c(sc2n1Cc1cc(C)ccc1C)CCCC3	10.3%	x	-11.2%	x	16.0%
CCN(CC)c1ccc(NC(=S)NC(=O)C2CCC2)cc1	x	1.78µM*	x	6.31µM*	x
Cc1cccc2nc(CSc3nc4cc([N+](=O)[O-])ccc4s3)cn12	u	20µM*	-4.0%	u	-8.8%
COc1cc(NS(=O)(=O)c2ccc(N/C=C(\C#N)c3nc4ccccc4o3)cc2)nc(OC)n1	u	43.6%	-5.6%	1.7%	-17.9%
